Data reported in PubChem BioAssay (NCATS).
Results filed as inconclusive are left out. The source made the active and inactive calls. Unless noted, calls come from the whole dose curve; as a rule, active = well fitted curve in the direction sought with a large enough effect; inconclusive = small, poorly fitted or top-dose-only effect, or another doubt; inactive = no such curve, though single readings can be large; an effect the other way counts as inactive or inconclusive.

Key:
[1] = biological target: Lysosomal acid glucosylceramidase (Homo sapiens) (UniProt P04062); test: Glucocerebrosidase-p2 (AID 348; in the data active = potency below about 10 µM; note: potency is the fitted concentration of half-maximal effect); conditions: purified GBA, blue fluorogenic substrate, 40 min
Sequence of Lysosomal acid glucosylceramidase (Homo sapiens) (P04062 whole entry, looked up): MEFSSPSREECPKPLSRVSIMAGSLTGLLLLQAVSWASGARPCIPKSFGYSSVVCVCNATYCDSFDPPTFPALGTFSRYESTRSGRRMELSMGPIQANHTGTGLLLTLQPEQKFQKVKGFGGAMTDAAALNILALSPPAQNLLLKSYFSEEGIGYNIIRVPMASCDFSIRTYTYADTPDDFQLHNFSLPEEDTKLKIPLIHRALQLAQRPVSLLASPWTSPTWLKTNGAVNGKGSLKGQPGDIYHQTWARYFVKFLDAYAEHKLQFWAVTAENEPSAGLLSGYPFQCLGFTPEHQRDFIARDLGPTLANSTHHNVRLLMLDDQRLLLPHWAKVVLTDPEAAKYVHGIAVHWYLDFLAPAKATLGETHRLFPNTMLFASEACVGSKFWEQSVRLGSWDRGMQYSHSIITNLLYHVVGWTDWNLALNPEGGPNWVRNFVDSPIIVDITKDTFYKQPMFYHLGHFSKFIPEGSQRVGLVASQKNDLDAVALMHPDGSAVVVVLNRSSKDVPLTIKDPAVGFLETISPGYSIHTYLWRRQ
Outline: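 Normal human glucocerebrosidase (0.2 nM) with blue fluorogenic substrate (80 uM final) in citrate/phosphate pH 5.9 with 10mM sodium taurocholate, 0.01% tween-20; 40 min RT, NaOH/glycine stop; fluorescence Ex 365/Em 440; AC50 from a titration from 0.6 nM upwards.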

[2] = AP1 Signaling Pathway (AID 357; active = well fitted curve in either direction with a large enough effect, not every such curve was filed as active;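 note: ME-180 reporter cells stimulated with EGF at its EC50 level; % is set by controls: 0 for no effect and ±100 for the full control effect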); conditions: ME-180 AP-1-bla reporter, EGF-induced, beta-lactamase ratio, 5 h; at 7.69 µM (top of the series) unless noted
Outline: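 Titration-series screen for positive or negative modulators of EC50 EGF-induced signaling in ME-180 cells carrying an AP-1-driven beta-lactamase reporter. After 5 hours at 37 degrees Celsius, CCF4 460nm/530nm emission ratio gave %Activity; AC50 values derived.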

[3] = biological target: Cytochrome P450 1A2 (Homo sapiens) (UniProt P05177); test: p450-cyp1a2 (AID 410; calls by dose curve; note: potency is the fitted concentration of half-maximal effect); conditions: recombinant CYP1A2, luciferin-ME demethylation, luminescence; series mostly up to 57 µM
Sequence of Cytochrome P450 1A2 (Homo sapiens) (P05177 whole entry, looked up): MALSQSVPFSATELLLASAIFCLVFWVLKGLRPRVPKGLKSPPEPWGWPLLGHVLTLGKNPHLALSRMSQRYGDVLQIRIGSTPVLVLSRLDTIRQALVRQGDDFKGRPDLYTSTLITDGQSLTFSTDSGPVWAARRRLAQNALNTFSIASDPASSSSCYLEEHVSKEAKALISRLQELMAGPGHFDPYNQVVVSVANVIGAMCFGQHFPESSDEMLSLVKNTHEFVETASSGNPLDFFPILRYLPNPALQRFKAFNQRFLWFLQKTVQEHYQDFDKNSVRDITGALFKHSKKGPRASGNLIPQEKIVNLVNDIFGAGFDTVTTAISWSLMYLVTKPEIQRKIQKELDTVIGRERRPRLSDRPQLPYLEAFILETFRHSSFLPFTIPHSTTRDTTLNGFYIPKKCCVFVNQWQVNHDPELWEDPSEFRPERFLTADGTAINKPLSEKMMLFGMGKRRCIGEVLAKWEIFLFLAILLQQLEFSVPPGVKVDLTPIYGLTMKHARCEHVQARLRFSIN
Outline: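 Luminescent demethylation readout: Luciferin-ME (100uM, equal to Km) turned over by 20nM CYP1A2 for 60 min at room temperature after NADPH regeneration addition, following 10 min compound preincubation. Normalization used 57 uM furafylline as full inhibition.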

[4] = NFAT Signaling Pathway (AID 444; active = well fitted curve in either direction with a large enough effect, not every such curve was filed as active;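 note: carbachol stimulus at about its EC50 of 1 µM final; % is set by controls: 0 for no effect and ±100 for the full control effect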); conditions: Jurkat NFAT-bla M1, carbachol, beta-lactamase ratio, 5 h; at 7.69 µM (top of the series) unless noted
Outline: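 Read-out: CCF4 FRET ratio (460 nm/530 nm) after 1 h RT dye loading, used for %activity and AC50 from titration series. Cells: Jurkat NFAT-β-lactamase/M1 line, treated with compound plus 1 uM carbachol for 5 h, 37 °C.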

[5] = biological target: Glucocorticoid receptor (Homo sapiens) (UniProt P04150); test: GR-GFP Redistribution (AID 450;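 active = compounds whose dose series gives a full or clear partial fitted curve of increased nuclear translocation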; note: potency is the fitted concentration of half-maximal effect); conditions: U2OS GR-GFP nuclear translocation, laser cytometry, 2 h
Sequence of Glucocorticoid receptor (Homo sapiens) (P04150 whole entry, looked up, the tested form may be a part): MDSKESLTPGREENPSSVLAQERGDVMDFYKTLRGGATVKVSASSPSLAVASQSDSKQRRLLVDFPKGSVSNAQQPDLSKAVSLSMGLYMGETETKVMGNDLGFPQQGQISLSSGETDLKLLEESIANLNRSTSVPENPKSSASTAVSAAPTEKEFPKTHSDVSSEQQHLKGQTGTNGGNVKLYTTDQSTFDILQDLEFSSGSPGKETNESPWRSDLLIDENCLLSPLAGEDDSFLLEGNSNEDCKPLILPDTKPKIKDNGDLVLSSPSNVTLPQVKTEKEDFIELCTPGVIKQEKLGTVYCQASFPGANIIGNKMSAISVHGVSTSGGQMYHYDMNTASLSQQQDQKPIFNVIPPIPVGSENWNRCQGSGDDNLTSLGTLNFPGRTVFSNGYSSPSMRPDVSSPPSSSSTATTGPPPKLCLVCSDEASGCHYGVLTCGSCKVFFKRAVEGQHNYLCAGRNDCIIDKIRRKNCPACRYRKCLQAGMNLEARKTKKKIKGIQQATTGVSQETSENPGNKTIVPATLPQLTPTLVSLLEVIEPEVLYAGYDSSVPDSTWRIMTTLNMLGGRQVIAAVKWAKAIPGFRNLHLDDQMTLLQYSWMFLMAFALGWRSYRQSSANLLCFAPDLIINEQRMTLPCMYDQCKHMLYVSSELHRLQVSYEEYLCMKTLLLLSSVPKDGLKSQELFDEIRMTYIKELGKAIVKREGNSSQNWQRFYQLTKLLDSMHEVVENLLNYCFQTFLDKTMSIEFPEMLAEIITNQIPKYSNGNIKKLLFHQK

[6] = biological target: Glucocorticoid receptor (Homo sapiens) (UniProt P04150); test: GR-EFC Redistribution (AID 451; calls by dose curve; note: potency is the fitted concentration of half-maximal effect); conditions: CHO-K1 GR-EFC translocation, beta-gal luminescence, 2 h
Outline: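 Translocation of GR-ED fusion to nuclear EA restores b-gal, read by luminescence after 1 h room-temperature detection. Engineered CHO-K1 biosensor cells, 1,000/well, exposed 2 h at 37 C to titrations up to 46 uM final.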

[7] = biological target: Mitogen-activated protein kinase 10 (Mus musculus) (UniProt Q61831); test: JNK3 AlphaScreen Assay (AID 530; active = well fitted curve in either direction with a large enough effect, not every such curve was filed as active;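 note: kinase came from lysate of stimulated human HepG2 cells; signal reports phosphorylation of biotinylated GST-cJun 1-79 at Ser73 with 10 µM ATP; % is set by controls: 0 for no effect and ±100 for the full control effect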); conditions: JNK3 lysate, c-Jun phosphorylation; series mostly up to 57.1 µM
Outline: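 qHTS titrations with 15 min compound pre-incubation before adding ATP (10 uM final). Read-out: AlphaScreen of Ser73-phosphorylated biotin-GST-cJun using HepG2 lysate JNK3 activated by IL-1β and TNFα.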

[8] = biological target: 3',5'-cyclic-AMP phosphodiesterase 4B (Homo sapiens) (UniProt Q07343); test: qHTS Assay for Inhibitors of PDE-IV (AID 607; active = well fitted activation curve with a large enough effect in the main read-out, with a control signal flat, not every such curve was filed as active; note: % of control where 0% means no effect); conditions: HEK293 ACTOne CNG channel cells, membrane potential fluorescence; series mostly up to 22.9 µM
Sequence of 3',5'-cyclic-AMP phosphodiesterase 4B (Homo sapiens) (Q07343 whole entry, looked up): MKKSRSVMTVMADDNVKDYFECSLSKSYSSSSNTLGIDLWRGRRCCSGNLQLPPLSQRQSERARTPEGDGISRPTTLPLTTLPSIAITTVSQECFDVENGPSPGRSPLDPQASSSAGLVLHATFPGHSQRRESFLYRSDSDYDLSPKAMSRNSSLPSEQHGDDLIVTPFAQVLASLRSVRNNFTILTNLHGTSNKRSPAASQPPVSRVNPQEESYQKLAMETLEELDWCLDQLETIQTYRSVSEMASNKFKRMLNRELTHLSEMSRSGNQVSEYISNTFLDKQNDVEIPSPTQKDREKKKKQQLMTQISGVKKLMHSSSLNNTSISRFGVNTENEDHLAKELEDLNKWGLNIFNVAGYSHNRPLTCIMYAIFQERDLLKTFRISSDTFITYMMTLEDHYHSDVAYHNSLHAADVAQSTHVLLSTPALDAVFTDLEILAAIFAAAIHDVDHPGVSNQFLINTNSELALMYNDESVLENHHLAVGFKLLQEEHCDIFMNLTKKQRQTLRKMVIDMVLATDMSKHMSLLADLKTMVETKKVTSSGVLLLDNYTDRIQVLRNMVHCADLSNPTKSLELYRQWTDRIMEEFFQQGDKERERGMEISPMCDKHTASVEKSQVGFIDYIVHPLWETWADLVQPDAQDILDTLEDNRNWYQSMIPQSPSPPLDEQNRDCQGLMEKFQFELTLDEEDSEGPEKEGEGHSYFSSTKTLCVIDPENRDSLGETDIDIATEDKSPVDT
Outline: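 The readout is membrane depolarisation from a cAMP-sensing CNG channel, detected with a potential dye at ex 535/em 590. Cells were HEK293-derived (endogenous PDE-IV) at 1000 cells/well, titrated up to 22.9 uM final.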

[9] = biological target: Cytochrome P450 3A4 (Homo sapiens) (UniProt P08684); test: qHTS Assay for Inhibitors and Substrates of Cytochrome P450 3A4 (AID 884); conditions: recombinant CYP3A4, Luciferin-PPXE luminescence; series mostly up to 57.1 µM; note: potency is the fitted concentration of half-maximal effect; nearly all actives have a fitted effect of over 50% in size
Sequence of Cytochrome P450 3A4 (Homo sapiens) (P08684 whole entry, looked up): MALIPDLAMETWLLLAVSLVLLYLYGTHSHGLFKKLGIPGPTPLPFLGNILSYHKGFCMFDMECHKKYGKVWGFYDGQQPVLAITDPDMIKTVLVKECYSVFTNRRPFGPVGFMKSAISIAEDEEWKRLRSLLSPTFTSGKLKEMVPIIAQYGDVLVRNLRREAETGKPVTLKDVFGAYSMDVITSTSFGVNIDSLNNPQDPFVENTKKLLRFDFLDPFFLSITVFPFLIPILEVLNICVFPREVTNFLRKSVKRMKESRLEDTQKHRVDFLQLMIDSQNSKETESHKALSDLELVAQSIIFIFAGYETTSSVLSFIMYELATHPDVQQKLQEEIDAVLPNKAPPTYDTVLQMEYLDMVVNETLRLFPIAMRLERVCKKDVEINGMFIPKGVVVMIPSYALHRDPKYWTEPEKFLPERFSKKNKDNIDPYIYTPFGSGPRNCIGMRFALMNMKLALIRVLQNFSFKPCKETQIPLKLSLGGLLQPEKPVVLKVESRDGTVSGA
Outline: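 Luminescent readout of luciferin produced by CYP3A4 (20 nM) dealkylation of Luciferin-PPXE, 25 uM (its KM). NADPH-driven reaction ran 60 min at RT after 10 min compound preincubation; data scaled to 57 uM ketoconazole as 100% inhibition.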

[10] = biological target: Cytochrome P450 3A4 (Homo sapiens) (UniProt P08684); test: qHTS Assay for Activators of Cytochrome P450 3A4 (AID 885); conditions: recombinant CYP3A4, Luciferin-PPXE luminescence, 60 min; series mostly up to 57.1 µM; note: nearly all actives have a fitted effect of over 65% in size
Outline: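 Activators are scored by enhanced luminescence from CYP3A4 conversion of luciferin-PPXE (25uM, equal to KM) to luciferin, after 60 min at RT with an NADPH-regenerating system.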

[11] = qHTS Assay for Lipid Storage Modulators (AID 1519; calls by dose curve); conditions: Drosophila S3 cells, BODIPY lipid droplet/cell ratio, laser cytometry, cells loaded with oleic acid; for activity change, negative = inhibition: at 57.5 µM (top of the series)
Outline: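 Cells seeded at 5,000 per well were treated with compounds over a concentration series and loaded with oleic acid (400 uM, as added). Lipid droplet fluorescence (488 nm excitation, 500-530 nm channel) was read by laser-scanning cytometry and normalized to 20 uM Triacsin C.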

[12] = biological target: Dual specificity protein kinase CLK4 (Homo sapiens) (UniProt Q9HAZ1); test: qHTS Assay for Inhibitors of CDC-like Kinase 4 (Kinase-Glo Assay) (AID 1770); conditions: recombinant Clk4, Kinase-Glo ATP depletion luminescence; series mostly up to 66.7 µM; note: nearly all actives have a fitted effect of over 65% in size; note: potency is the fitted concentration of half-maximal effect
Sequence of Dual specificity protein kinase CLK4 (Homo sapiens) (Q9HAZ1 whole entry, looked up): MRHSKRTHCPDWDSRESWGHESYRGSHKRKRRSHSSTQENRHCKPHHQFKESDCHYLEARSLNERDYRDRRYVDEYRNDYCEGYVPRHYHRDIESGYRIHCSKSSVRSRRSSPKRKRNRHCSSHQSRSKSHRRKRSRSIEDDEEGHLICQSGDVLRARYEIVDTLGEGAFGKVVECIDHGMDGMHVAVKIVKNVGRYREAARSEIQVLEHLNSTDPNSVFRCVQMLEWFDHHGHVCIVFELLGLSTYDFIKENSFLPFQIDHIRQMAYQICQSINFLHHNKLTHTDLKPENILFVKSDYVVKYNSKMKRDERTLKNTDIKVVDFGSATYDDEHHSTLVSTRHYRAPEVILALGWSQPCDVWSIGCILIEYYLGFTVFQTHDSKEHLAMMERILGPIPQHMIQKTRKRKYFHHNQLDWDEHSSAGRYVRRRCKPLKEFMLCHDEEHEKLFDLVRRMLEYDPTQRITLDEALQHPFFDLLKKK
Outline: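 Inhibition was judged from remaining ATP, measured by Ultra-Glo luciferase bioluminescence after Clk4 (25 nM) had acted on RS peptide at 1 uM ATP for 4.5 hours, room temperature.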

[13] = biological target: Dual specificity protein kinase CLK4 (Homo sapiens) (UniProt Q9HAZ1); test: qHTS Assay for Inhibitors of CDC-like Kinase 4 (ADP-Glo Assay) (AID 1771); conditions: recombinant CLK4, ADP-Glo luminescence; series mostly up to 80 µM; note: nearly all actives have a fitted effect of over 70% in size; note: potency is the fitted concentration of half-maximal effect
Outline: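 ADP production was read by ADP-Glo luminescence after residual ATP depletion, following 1 h room-temperature reaction of 25 nM Clk4, 1 uM ATP and 100 uM RS peptide with MgCl2, EGTA, DTT and Triton X-100.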

[14] = biological target: Dual specificity protein kinase CLK4 (Homo sapiens) (UniProt Q9HAZ1); test: qHTS Assay for Inhibitors of CDC-like Kinase 4 (ADP-FP Assay) (AID 1795); conditions: Transcreener ADP fluorescence polarization; series mostly up to 50 µM; note: nearly all actives have a fitted effect of over 60% in size; note: potency is the fitted concentration of half-maximal effect
Outline: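 Inhibition of ADP formation by 6.25 nM Clk4 is measured using 1 uM ATP and 100 uM RS repeat peptide over one hour. Produced ADP displaces a fluorescent tracer from antibody, lowering polarization.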

[15] = biological target: Ubiquitin carboxyl-terminal hydrolase 1 (Homo sapiens) (UniProt O94782); test: Inhibitors of USP1/UAF1: Pilot qHTS (AID 504865); conditions: purified USP1/UAF1, Ub-rhodamine cleavage fluorescence; series mostly up to 54.9 µM;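 note: rhodamine fluorescence freed from ubiquitin-rhodamine substrate followed over time; top concentration of the series differs between compounds; % is set by controls: 0 for no effect and ±100 for the full control effect; nearly all actives have a fitted effect of over 35% in size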
Sequence of Ubiquitin carboxyl-terminal hydrolase 1 (Homo sapiens) (O94782 whole entry, looked up): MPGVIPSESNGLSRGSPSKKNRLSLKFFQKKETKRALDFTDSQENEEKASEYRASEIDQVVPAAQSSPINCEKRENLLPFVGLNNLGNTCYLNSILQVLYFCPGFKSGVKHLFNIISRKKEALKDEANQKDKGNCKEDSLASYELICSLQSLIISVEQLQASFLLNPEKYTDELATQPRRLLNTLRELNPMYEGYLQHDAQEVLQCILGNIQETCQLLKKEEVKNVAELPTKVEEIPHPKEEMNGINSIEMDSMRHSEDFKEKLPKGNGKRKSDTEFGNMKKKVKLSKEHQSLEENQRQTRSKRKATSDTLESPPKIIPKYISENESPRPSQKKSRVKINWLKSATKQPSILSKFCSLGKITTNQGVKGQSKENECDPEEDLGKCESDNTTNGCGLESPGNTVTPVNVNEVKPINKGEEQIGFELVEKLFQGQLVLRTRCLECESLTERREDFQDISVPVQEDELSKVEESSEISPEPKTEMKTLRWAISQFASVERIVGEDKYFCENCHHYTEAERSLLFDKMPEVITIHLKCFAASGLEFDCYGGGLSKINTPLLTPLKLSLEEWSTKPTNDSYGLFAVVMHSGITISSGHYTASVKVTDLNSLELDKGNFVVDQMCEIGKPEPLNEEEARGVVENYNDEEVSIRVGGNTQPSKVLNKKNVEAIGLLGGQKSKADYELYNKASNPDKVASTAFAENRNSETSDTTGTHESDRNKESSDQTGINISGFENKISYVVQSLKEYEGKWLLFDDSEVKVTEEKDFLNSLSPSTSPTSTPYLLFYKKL
Outline: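 Kinetic fluorescence assay: 1nM USP1/UAF1, 15 min compound preincubation, then 150nM Ub-Rho; 480/540 nm.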

[16] = Primary qHTS for small molecule stabilizers of the endoplasmic reticulum resident proteome: Secreted ER Calcium Modulated Protein (SERCaMP) assay (AID 1508630); conditions: SH-SY5Y GLuc-SERCaMP (Gaussia luciferase released on ER calcium loss) secretion, thapsigargin, luminescence; series mostly up to 38.4 µM; note: % is set by controls: 0 for no effect and ±100 for the full control effect
Outline: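 The SH-SY5Y reporter protocol was run at 3 concentrations up to 38.3 uM (primary) or 11 concentrations (follow-up): 16 h compound, 100 nM thapsigargin for 4 h, then extracellular luciferase luminescence.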

[17] = Stat Signaling Pathway (AID 446; active = well fitted curve in either direction with a large enough effect, not every such curve was filed as active); conditions: ME-180 SIE beta-lactamase reporter, IL-6 stimulated, 5 h; at 7.69 µM (top of the series) unless noted
Outline: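 Emission at 460 and 530 nm (excitation 405 nm) reports SIE-controlled beta-lactamase in ME-180 cells. Cells received compound with 40 pM IL-6 for 5 hrs at 37 C; data scaled between 300 pM IL-6 and 125 nM JAK-inhibitor controls.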

[18] = biological target: Cytochrome P450 2C19 (Homo sapiens) (UniProt P33261); test: qHTS Assay for Inhibitors and Substrates of Cytochrome P450 2C19 (AID 899); conditions: recombinant CYP2C19, luciferin-H EGE luminescence; series mostly up to 57.1 µM; note: potency is the fitted concentration of half-maximal effect; nearly all actives have a fitted effect of over 60% in size
Sequence of Cytochrome P450 2C19 (Homo sapiens) (P33261 whole entry, looked up): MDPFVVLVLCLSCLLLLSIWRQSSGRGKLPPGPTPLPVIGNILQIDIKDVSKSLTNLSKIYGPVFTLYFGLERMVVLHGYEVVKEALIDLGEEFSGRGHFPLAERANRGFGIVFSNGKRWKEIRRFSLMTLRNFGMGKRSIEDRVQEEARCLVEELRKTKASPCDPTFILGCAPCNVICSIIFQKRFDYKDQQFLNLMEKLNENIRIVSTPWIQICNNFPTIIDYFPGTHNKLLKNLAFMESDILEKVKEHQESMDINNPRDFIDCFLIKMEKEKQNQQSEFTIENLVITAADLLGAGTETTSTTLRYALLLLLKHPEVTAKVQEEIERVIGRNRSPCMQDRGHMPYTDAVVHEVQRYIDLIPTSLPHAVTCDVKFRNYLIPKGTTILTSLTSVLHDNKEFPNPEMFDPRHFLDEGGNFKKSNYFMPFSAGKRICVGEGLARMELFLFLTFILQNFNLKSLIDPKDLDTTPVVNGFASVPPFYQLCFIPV
Outline: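 5nM enzyme + 10uM Luciferin-H EGE (=KM), 50mM KPO4; cpd pin-transferred, 10 min 37C; NADPH regen, 60 min 37C; stopped w/ luciferin detection reagent, 20 min; luminescence. Normalized to 57uM ketoconazole (AC100).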

[19] = qHTS Assay for Identification of Small Molecule Agonists for Hypoxia Response Element Signaling Pathway (AID 914; active = well fitted activation curve with a large enough effect in the signal ratio, with a control signal flat, not every such curve was filed as active; the % refers to the signal ratio; note: potency is the fitted concentration of half-maximal effect); conditions: ME-180 (cervical carcinoma) HRE-bla reporter, beta-lactamase ratio, CoCl2, 17 h; activation: stronger effect = higher value
Outline: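 AC50 values come from titration-series %Activity, taken as the 460/530nm ratio of CCF4 fluorescence (excitation 405nm). CellSensor HRE-bla ME-180 cells were treated 17 hours at 37 C with compound plus an EC50 level of CoCl2.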

[20] = measured here: cell count channel max response
[21] = measured here: lipid channel max response

O=c1c(-c2ccc(F)cc2)nc2cnc(N3CCNCC3)nc2n1Cc1ccc(F)cc1
active: activity change, negative = inhibition [2] 115% [activator] | Potency [3] 15.8 µM | activity change, negative = inhibition [4] 163% [activator] | Potency [9] 7.94 µM
inactive: Potency [1] > 11.4 µM | Potency [5] > 9.22 µM | Potency [6] > 46 µM | outcome [7] | Potency [8] | Potency [10] | activity change, negative = inhibition [11] 2.38% | Potency [12] | Potency [13] | Potency [14] | Potency [15] | Potency [16]
7.95%: max response [11, 20]
9.79%: max response [11, 21]

Cc1nc2cnc(N(C)C)nc2n(C[C@H]2CCCO2)c1=O
10.5%: max response [11, 20]
13.4%: max response [11, 21]
inactive: Potency [1] > 11.4 µM | activity change, negative = inhibition [2] -5.35% | activity change, negative = inhibition [4] -4.67% | activity, negative = inhibition [17] -0.622% | Potency [5] > 9.22 µM | Potency [6] > 46 µM | outcome [7] | activity change, negative = inhibition [11] 2.86% | Potency [12] | Potency [13] | Potency [14] | Potency [15] | Potency [16]

CNc1ncncc1-c1c(C)noc1C
37%: max response [11, 20]
45.6%: max response [11, 21]
inactive: Potency [1] > 11.4 µM | activity change, negative = inhibition [2] -14.2% | activity change, negative = inhibition [4] -0.793% | activity, negative = inhibition [17] 11.7% | Potency [5] > 46 µM | Potency [6] > 46 µM | outcome [7] | Potency [8] | activity change, negative = inhibition [11] 7.32% | Potency [12] | Potency [13] | Potency [14] | Potency [15] | Potency [16]

Cc1ccccc1-c1ccc2ncnc(NC3CC3)c2c1
inactive: Potency [1] > 11.4 µM | activity change, negative = inhibition [2] 5.4% | activity change, negative = inhibition [4] 3.53% | Potency [5] > 46 µM | Potency [6] > 46 µM | outcome [7] | Potency [10] | activity change, negative = inhibition [11] -3.61% | Potency [15] | Potency [16]
-0.878%: max response [11, 21]
4.35%: max response [11, 20]
active: Potency [3] 0.126 µM | Potency [9] 3.16 µM | Potency [18] 1.26 µM | Potency [12] 11.2 µM | Potency [13] 7.08 µM | Potency [14] 12.6 µM

CN(C)c1ncc2nc(-c3ccccc3)c(=O)n(-c3ccccc3)c2n1
15.8%: max response [11, 21]
22.5%: max response [11, 20]
inactive: Potency [1] > 11.4 µM | activity change, negative = inhibition [2] 15.6% | activity change, negative = inhibition [4] 23.9% | Potency [5] > 9.22 µM | Potency [6] > 46 µM | outcome [7] | activity change, negative = inhibition [11] -3.18% | Potency [12] | Potency [13] | Potency [14] | Potency [15] | Potency [16]
active: Potency [3] 0.398 µM | Potency [19] 0.631 µM

O=c1c(-c2cccs2)nc2cnc(N3CCOCC3)nc2n1Cc1cccs1
0.532%: max response [11, 21]
active: Potency [3] 15.8 µM
22.5%: max response [11, 20]
inactive: Potency [1] > 11.4 µM | activity change, negative = inhibition [2] 15.1% | activity change, negative = inhibition [4] -8.44% | Potency [5] > 9.22 µM | Potency [6] > 46 µM | outcome [7] | Potency [8] | Potency [10] | activity change, negative = inhibition [11] -15.7% | Potency [12] | Potency [13] | Potency [14] | Potency [15] | Potency [16]
